Screens from PubChem BioAssay.
MPTP inh = mitochondrial permeability transition pore inhibitors, primary screen, biochemical, isolated mouse mitochondria, absorbance. Ca2+ swelling absorbance, 30 min. inhibition, % at 10 µM. hit rate 1.4% among 360,000;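 active = inhibition of 50% or more, scaled per plate between neutral and stimulator controls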
TIM10 inh = growth inhibitors of isogenic TIM10 control yeast, primary screen, counter-screen for tim10-1 yeast inhibitor project, luminescence, uHTS; hit rate 1.4% among 330,000; S. cerevisiae TIM10 strain growth, BacTiter-Glo luminescence, 24 h; inhibition, % at 10 µM; AID 463195, 2010;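 active = inhibition of 40% or more at the single tested concentration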;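 also: wild-type TIM10 isogenic control strain grown at permissive 25 °C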
Mdm2-MdmX inh = inhibitors of human Mdm2-MdmX association, primary screen, cell-based, luminescence, split luciferase, SaOS-2, uHTS; AID 485346, 2010; hit rate 3% among 330,000; Protein Mdm4 (Homo sapiens) + E3 ubiquitin-protein ligase Mdm2 (Homo sapiens), …; SaOS-2 split-luciferase Mdm2/MdmX complementation; inhibition, % at 8 µM;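 active = inhibition of at least 50% at 8 µM in the primary screen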
tim23-1 inh = growth inhibitors of tim23-1 mutant yeast, primary screen, luminescence, uHTS; S. cerevisiae tim23-1 growth, BacTiter-Glo luminescence, 24 h; inhibition, % at 20 µM; hit rate 1.3% among 330,000;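 active = growth inhibition of the mutant yeast at or above 50%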;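 also: temperature-sensitive mutant grown at 25 °C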
tim10-1 inh = growth inhibitors of tim10-1 mutant yeast, primary screen, luminescence, uHTS; S. cerevisiae tim10-1 ts strain growth, BacTiter-Glo, 24 h; inhibition, % at 20 µM; hit rate 2.2% among 330,000; AID 463190, 2010;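 active = inhibition of at least 40%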;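 also: mutant grown at 25 °C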
tim10-1 confirm = growth inhibitors of tim10-1 mutant yeast, confirmation, single concentration, luminescence, S. cerevisiae; shares compounds with tim10-1 inh; S. cerevisiae tim10-1 ts strain growth, BacTiter-Glo, 24 h; inhibition, % at 20 µM; hit rate 56% among 7,400; AID 463213, 2010;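 active = inhibition of yeast growth at or above a set limit in either of two repeat tests at 20 µM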;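 also: tim10-1 mutant grown at permissive 25 °C to find synthetic lethal compounds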
tim10 confirm = growth inhibitors of wild-type TIM10 yeast, confirmation, counter-screen for tim10-1 synthetic lethality project, single concentration, luminescence, S. cerevisiae; shares compounds with TIM10 inh; S. cerevisiae tim10 strain growth, BacTiter-Glo luminescence, 24 h; inhibition, % at 10 µM; hit rate 63% among 4,600; AID 463215, 2010;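 active = inhibition of yeast growth at or above a set limit in either of two replicates at 10 µM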; also: this counterscreen used the strain with wild-type TIM10
tim23-1 confirm = tim23-1 mutant yeast growth inhibitors, confirmation, luminescence, single concentration. shares compounds with tim23-1 inh. S. cerevisiae tim23-1 growth, BacTiter-Glo luminescence, 24 h. inhibition, % at 20 µM. hit rate 83% among 4,400;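 active = inhibition above about 39% in either of two replicate wells at 20 µM, limit read from the data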;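 also: temperature-sensitive tim23-1 mutant grown at 25 °C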
Mdm2-MdmX conf = Mdm2-MdmX complex disruptors, retested hits, confirmation, luminescence, single concentration | shares compounds with Mdm2-MdmX inh | Mdm2-MdmX binding, luminescent assay | inhibition, % at 8 µM | hit rate 55% among 10,000; in the data active = inhibition above about 40%
FLuc counter = full-length luciferase signal inhibition, confirmation, counter-screen for Mdm2/MdmX interaction inhibitor project, cell-based, single concentration, SaOS-2; hit rate 77% among 6,200; inhibition, % at 8 µM; shares compounds with Mdm2-MdmX inh; SaOS-2 full-length luciferase counterscreen, luminescence;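 active = mean inhibition at 8 µM reaching about 37%, which flags the compound as non-specific, limit read from the data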;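 also: p53-null SaOS-2 cells with luciferase driven by a doxycycline-inducible promoter; compound on cells about two nights before reading with doxycycline added after day one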
Hits are given with their value; n = inactive; x = no result given. Only some compounds are listed: those with a hit (about 6.3% of all), similar ones and a draw of the others.

SMILES	MPTP inh	TIM10 inh	Mdm2-MdmX inh	tim23-1 inh	tim10-1 inh	tim10-1 confirm	tim10 confirm	others
FC(F)(F)c1ccccc1CNCCc1c[nH]c2ccccc12	n	61	n	n	43	62	60
Cc1cc(C)c(S(=O)(=O)N2Cc3ccccc3-n3nncc3C2)c(C)c1	n	x	x	x	x	x	x
OC(Cn1c2ccccc2c2ccccc21)C[n+]1cccc2ccccc21 (stereo unspecified)	n	57	n	n	49	43	43
COc1ccccc1N1C(=O)NC(=O)/C(=C/c2ccc([N+](=O)[O-])s2)C1=O	x	73	n	67	77	68	n	tim23-1 confirm=70
O=c1[nH]c(=S)n(-c2ccccc2)c(O)c1/C=N/N1CCCCC1c1cccnc1 (stereo unspecified)	n	n	n	n	n	x	x
Cc1ccc(/C=C2/Sc3ccc(C(=O)N4CCC5(CC4)OCCO5)cc3NC2=O)cc1	n	n	n	n	47	n	x
CCCCn1c(N)c(C(=O)NCc2cccs2)c2nc3ccccc3nc21	n	n	n	n	41	n	x
COC(=O)[C@@H]1N=C(c2ccc(OC)cc2)O[C@]12C(=O)N(Cc1ccc(OC)cc1)c1ccccc12	n	x	x	x	x	x	x
Fc1ccc(C[n+]2c(-c3ccccc3)cc(-c3ccccc3)cc2-c2ccccc2)cc1	x	49	89	n	55	52	59	Mdm2-MdmX conf=69;FLuc counter=38
Cc1ccc(NC(=O)CN2C(=O)CN=C(c3ccccc3)c3cc(Cl)ccc32)cc1	n	n	n	61	45	n	x	tim23-1 confirm=52
COC(=O)[C@@]1(Sc2ccc(C)cc2)CC(=O)N(P(=O)(OC)OC)[C@@H]1c1ccccc1	n	x	x	x	x	x	x
COC(COC(N)=O)C1=C(N2CC2)C(=O)C(C)=C(N2CC2)C1=O (stereo unspecified)	n	x	x	x	x	x	x
COc1ccc(C(=O)C2CCCN(Cc3cnc(C)s3)C2)cc1OC (stereo unspecified)	n	n	n	n	n	x	x
COC(=O)C1=C(c2ccc(OCc3ccccc3)c(F)c2)C[C@@H]2CC[C@H]1N2C	n	x	x	x	x	x	x
COc1cc(/C=C/[N+](=O)[O-])ccc1O	n	n	n	77	43	n	x	tim23-1 confirm=76
CCC(C)N1C(=O)NC(=O)C2(Cc3c(ccc4ccccc34)N(C)C2)C1=O (stereo unspecified)	n	n	n	n	45	31	x
CCSc1cc(C2C(C#N)=C(N)Oc3n[nH]c(C)c32)c(C)o1 (stereo unspecified)	n	48	n	n	63	47	45
O=C(NC1CC1)c1cn(Cc2ccccc2)nc1-c1ccccc1	n	n	n	n	n	x	x
CCC1([N+](=O)[O-])COP(=O)(NCc2cccnc2)OC1 (stereo unspecified)	n	x	x	x	x	x	x
C[C@@H]1CN([C@H](C)CO)C(=O)CCCn2nncc2CO[C@@H]1CN(C)C(=O)Oc1ccc2ccccc2c1	n	x	x	x	x	x	x
COc1ccc(CN2C(=O)NC(=O)/C(=C/c3ccc([N+](=O)[O-])s3)C2=O)cc1	n	82	n	59	67	75	n	tim23-1 confirm=75
CCOC(=O)[C@]12Cc3cc(C)ccc3[C@H]1N(C(C)C)C(=O)c1ccccc12	n	x	x	x	x	x	x
COc1ccc(N2C(=O)NC(=O)/C(=C/c3ccc([N+](=O)[O-])s3)C2=O)cc1	n	90	n	61	62	71	69	tim23-1 confirm=76
c1ccc(CN2COC3CCCCCC32)cc1 (stereo unspecified)	n	x	x	x	x	x	x
O=C1NC(=O)N(Cc2ccc(F)cc2)C(=O)/C1=C\c1ccc([N+](=O)[O-])s1	n	83	n	60	70	75	n	tim23-1 confirm=76
SMILES	MPTP inh	TIM10 inh	Mdm2-MdmX inh	tim23-1 inh	tim10-1 inh	tim10-1 confirm	tim10 confirm	others
O=C1NC(=O)N(Cc2ccc(F)cc2)C(=O)/C1=C\c1ccc(N2CCCC2)cc1	n	n	n	n	n	x	x
O=C1NC(=O)N(Cc2ccco2)C(=O)/C1=C\c1cccn1CCOc1ccc(Cl)cc1	n	41	n	n	47	41	39
COc1ccc(-n2nnnc2C(CCSC)N2CCC(n3c(=O)[nH]c4ccccc43)CC2)cc1 (stereo unspecified)	n	x	x	x	x	x	x
CCn1c(O)c(/C(C)=N/N2CCCCC2c2cccnc2)c(=O)[nH]c1=S (stereo unspecified)	n	n	n	n	48	n	x
CCOC(=O)c1ccc(N2C(=O)CC(N3CC=C(c4ccc(F)cc4)CC3)C2=O)cc1 (stereo unspecified)	n	57	n	n	63	62	44
COc1cccc(N2C(=O)NC(=O)/C(=C/c3ccc([N+](=O)[O-])s3)C2=O)c1	n	87	n	65	73	69	n	tim23-1 confirm=78
O=C1NC(=O)C(=Cc2ccccc2OCCOc2ccc([N+](=O)[O-])cc2)C(=O)N1	n	x	x	x	x	x	x
c1cc2c(cc1-c1ccc3c(c1)OCO3)CNCc1cnnn1-2	n	x	x	x	x	x	x
CN1C(=O)C(=Cc2ccccc2OCCOc2ccc([N+](=O)[O-])cc2)C(=O)N(C)C1=O	n	69	n	74	50	42	66	tim23-1 confirm=90
Cc1ccc(Cn2cc(C=O)c(-c3ccc(C)cc3)n2)cc1	n	n	n	53	45	35	x	tim23-1 confirm=65
O=S(=O)(c1cccc2ccccc12)N1Cc2ccccc2-n2nncc2C1	n	x	x	x	x	x	x
Cc1ccc(Cn2nnnc2CN2CCC(n3nnc4cc(C)ccc43)CC2)cc1	n	50	n	n	52	46	28
O=[N+]([O-])/C=C/c1c(Cl)cccc1Cl	n	x	x	x	x	x	x
NC(=O)c1ccc(OCCC(O)N2CC=C(c3ccc(F)cc3)CC2)cc1 (stereo unspecified)	n	n	n	n	n	x	x
CCOC(=O)CC1c2ccccc2-n2nncc2CN1CC1CCCCC1 (stereo unspecified)	n	x	x	x	x	x	x
